Compound activity from PubChem.
Only some compounds are listed: those with a hit (about 3.3% of all), similar ones and a draw of the others.
ERAP1 HTS inh = inhibitors of human ERAP1 aminopeptidase; recombinant ERAP1, Leu-AMC fluorescence, 60 min; inhibition, % at 10.7 µM; 0.15% of 340,000 active;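 active means mean replicate inhibition of at least 30%, or all replicates individually reaching that 30% level; inactive means mean below 30% and not every replicate reaching it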;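 further: 0% = neutral control wells and 100% = L-leucinethiol positive control wells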
SIRT5 inh = inhibitors of human sirtuin-5 desuccinylase; Q9NXA8; Purified SirT5, succinyl-peptide AMC, trypsin-coupled fluorescence; inhibition, % at 15 µM; 1.1% of 330,000 active; in the data active means inhibition above about 15%
Target sequence (Q9NXA8 whole entry, looked up): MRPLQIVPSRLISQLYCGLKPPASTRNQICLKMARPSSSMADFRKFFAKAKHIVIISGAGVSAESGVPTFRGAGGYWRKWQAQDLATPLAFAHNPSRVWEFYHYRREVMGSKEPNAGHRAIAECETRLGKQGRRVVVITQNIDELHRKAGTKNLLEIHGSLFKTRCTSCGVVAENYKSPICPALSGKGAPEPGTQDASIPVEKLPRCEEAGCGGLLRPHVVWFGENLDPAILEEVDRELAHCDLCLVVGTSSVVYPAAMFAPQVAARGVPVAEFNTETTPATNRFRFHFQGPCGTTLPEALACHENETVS
FGF22 binding = FGF22 (human) thermal shift binding; 1.5% of 340,000 active; recombinant FGF22 thermal shift, SYPRO orange fluorescence; percent of sucrose octasulfate shift, DMSO zero; activity (Tm shift, normalised), % at 9.99 µM; Q9HCT0;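 active means mean Tm shift, scaled 0 neutral to 100 positive control, at about 1.3% or above, every replicate too, limit read from the data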
GSIS activator = primary screen for activators of insulin secretion dependent on glucose, INS-1E cells, GLuc reporter luminescence; INS-1E GLuc reporter insulin secretion, 2-3 h; activation, % at 16.6 µM; 0.61% of 370,000 active; AID 743287;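 active means lowest replicate activation of at least 40%, so every replicate reaches that level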;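 further: 0% = median of neutral control wells and 100% = median of IBMX positive control wells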
Casp6 inh = inhibitors of human caspase-6 | AID 686996 | 0.53% of 350,000 active | purified caspase-6, Z-VEID-R110 cleavage fluorescence | inhibition, % at 12.5 µM;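 active means mean inhibition across replicates at least about 35%, with every replicate also reaching that limit, limit read from the data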;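 further: 0% = median of neutral control wells and 100% = no fluorescence left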
Target sequence (P55212 24-179 limits assumed): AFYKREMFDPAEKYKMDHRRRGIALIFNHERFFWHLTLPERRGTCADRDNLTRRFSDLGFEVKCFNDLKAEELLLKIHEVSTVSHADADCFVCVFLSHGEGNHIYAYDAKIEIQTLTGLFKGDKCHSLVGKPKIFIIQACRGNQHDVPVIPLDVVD
Target sequence (P55212 194-293 limits assumed): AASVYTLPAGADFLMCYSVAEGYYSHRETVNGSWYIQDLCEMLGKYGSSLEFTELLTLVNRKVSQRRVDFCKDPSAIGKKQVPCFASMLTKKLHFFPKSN
* hit, by the source's call; / = not tested or not shown.

SMILES | ERAP1 HTS inh | SIRT5 inh | FGF22 binding | GSIS activator | Casp6 inh
COCCCNc1nc2cc(OC)c(OC)cc2c2nc(-c3ccccc3)nn12 | -1 | 21* | 0 | -2 | -2
C[C@@H]1CN([C@@H](C)CO)C(=O)c2cccc(NC(=O)Nc3ccc4c(c3)OCO4)c2O[C@H]1CN(C)CC1CC1 | 0 | 1 | 0 | 8 | -2
COc1ccc(-c2cnc3c(c2)C(=O)N([C@@H](C)CO)C[C@H](C)[C@@H](CN(C)S(=O)(=O)c2ccc(OC)cc2)O3)cc1 | / | / | / | -13 | /
c1coc(CSSCc2ccco2)c1 | 6 | 8 | 0 | -32 | 82*
Cc1ccc2cc(C#N)c(SCC(=O)NNC(=O)Cc3ccccc3)nc2c1 | / | / | / | 127* | /
CCC(=O)Nc1ccc2c(c1)C(=O)N(C)C[C@@H](OC)[C@H](C)CN(CC1CCCCC1)[C@@H](C)CO2 | -4 | 22* | 0 | -18 | /
COc1ccc(OC)c(Nc2c3c(nc4ccccc24)CCC3)c1 | 2 | 2 | 0 | 18 | -1
COc1ccc(CC(=O)OCC(=O)Nc2ccc3[nH]c(=O)[nH]c3c2)cc1OC | 3 | / | -1 | / | -3
C[C@@H]1CN([C@@H](C)CO)S(=O)(=O)c2ccc(C#Cc3ccccc3F)cc2O[C@H]1CN(C)C(=O)Cc1ccccc1 | -6 | 2 | 0 | -46 | 3
O=C(Cn1cc(COc2c(F)c(F)c(Br)c(F)c2F)nn1)c1ccc(O)cc1 | 2 | 0 | 1.8* | -50 | 4
O=C(O)CN1C(=O)/C(=C\c2cc(Br)ccc2OCc2ccc(Cl)cc2Cl)SC1=S | 2 | 6 | / | 12 | 86*
COc1ccc([N+](=O)[O-])cc1N(CC(=O)Nc1ccccc1C(=O)N1CCCC1)S(C)(=O)=O | -2 | -3 | 44* | -5 | 1
CCOC(=O)C1CCCN(C(=S)Nc2ccc(S(=O)(=O)N3CCOCC3)cc2)C1 (stereo unspecified) | 4 | / | 43* | / | -2
C[C@@H]1CCCCO[C@H](CN(C)C(=O)CCCN(C)C)[C@@H](C)CN([C@H](C)CO)C(=O)c2cc(NS(=O)(=O)c3cn(C)cn3)ccc2O1 | -2 | -18 | 0 | 10 | 1
O=S(=O)(c1ccc(F)cc1)N1CCCCN2[C@H](CO)[C@H](c3ccc(-c4ccccc4F)cc3)[C@@H]2C1 | -2 | 20* | 0 | / | -2
C[C@H]1CN([C@@H](C)CO)S(=O)(=O)c2ccc(C#Cc3ccccc3)cc2O[C@H]1CN(C)C(=O)C1CC1 | 4 | 4 | 0 | -16 | 2
CCN(CC(=O)Nc1ccccc1OC)C(=O)C1CCCC1 | -2 | -3 | 0 | 68* | 2
C=C(C)C(=O)N1CC2(CC(c3cccc(NC(=O)CCCCC)c3)=NO2)C[C@H]1C(N)=O (stereo partly specified) | -2 | 23* | 0 | -2 | 8
CCOC(=O)c1c(C)n(C)c2ccc(OCC(O)CN3CCN(C)CC3)cc12 (stereo unspecified) | / | / | -1 | 10 | -41
CN1CCN(/N=C/c2cccc(Cl)c2Cl)CC1 | 5 | -1 | 44* | 3 | -5
COc1ccccc1CCn1cnc(-c2cccc(F)c2)c1CC(C)C | -3 | / | 0 | 141* | 1
COc1ccc(S(=O)(=O)Nc2ccc3c(c2)C(=O)N([C@H](C)CO)C[C@@H](C)[C@H](CN(C)S(=O)(=O)c2ccccc2)OCCCC[C@@H](C)O3)cc1 | 2 | 19* | -1 | -16 | 1
Oc1ccccc1/C=N/n1cnnc1 | / | / | / | -8 | /
Cc1ccc(C(C(=O)NC(C)(C)C)N(C(=O)CCC(=O)Nc2ccccn2)c2ccccc2F)cc1 (stereo unspecified) | 1 | 19* | 0 | -19 | 4
Cc1c(Cc2ccc3c(c2)OCO3)sc(NC(=O)c2ccc3ccccc3c2)c1C(N)=O | 1 | 3 | 0 | / | -4
SMILES | ERAP1 HTS inh | SIRT5 inh | FGF22 binding | GSIS activator | Casp6 inh
CC1(C)Cc2c(C#N)c(N3CCCC3)nc(-c3ccco3)c2CO1 | 2 | / | 0 | -25 | 11
C[C@@H]1CN([C@H](C)CO)C(=O)c2cc(C#CCc3ccccc3)cnc2O[C@@H]1CN(C)Cc1cccnc1 | -2 | 0 | 0 | -13 | 0
Cc1noc(C)c1S(=O)(=O)N(C)C[C@H]1Oc2c(NC(=O)C3CCOCC3)cccc2C(=O)N([C@H](C)CO)C[C@H]1C | / | / | / | 18 | /
C[C@H]1CN([C@@H](C)CO)C(=O)c2cc(NS(=O)(=O)c3cccs3)ccc2O[C@@H]1CN(C)C(=O)NC1CCCCC1 | -4 | 5 | -1 | 11 | -3
C/C=C/c1ccc([C@H]2[C@@H](CO)N(C(=O)c3cnccn3)C23CN(C(C)=O)C3)cc1 | -1 | 2 | 0 | 8 | -3
CCCC#Cc1ccc2c(c1)O[C@H](CN(C)Cc1ccccc1)[C@@H](C)CN([C@H](C)CO)S2(=O)=O | / | 20* | 0 | 13 | /
COc1ncnc2c1sc1nc(-c3ccccc3)c3c(c12)CCCC3 | / | / | / | 0 | /
CCC1=NN(C(=O)c2ccccc2Br)C(O)(c2ccc(Br)cc2)C1 (stereo unspecified) | 0 | -1 | 0 | 1 | 1
O=C(NC(=S)Nc1nc(-c2ccccc2)cs1)c1cccnc1 | 10 | 0 | 43* | / | 0
CO[C@@H](CN(C)Cc1ccc(-c2ccccn2)cc1)[C@@H](C)CN(C(=O)Nc1ccc(F)cc1)[C@H](C)CO | 1 | 4 | 0 | -17 | -1
C[C@@H]1CN([C@@H](C)CO)C(=O)c2cc(/C=C/c3ccccc3)cnc2O[C@H]1CN(C)S(=O)(=O)c1cccs1 | 0 | 3 | 0 | -10 | -6
O=C(O)c1ccccc1/C=N/NC(=O)c1cc(-c2ccco2)nc2ccccc12 | 2 | 19* | 0 | -8 | 61*
O=C(COC(=O)c1cccnc1Cl)Nc1cc(S(=O)(=O)N2CCCCCC2)ccc1Cl | 0 | 1 | / | 42* | 0
CCN(c1ccccc1)S(=O)(=O)c1ccc(OC)c(NC(=O)CNCCc2ccccc2)c1 | 1 | -1 | 0 | -28 | -1
C[C@H](CO)N1C[C@H](C)[C@@H](CN(C)CC2CCOCC2)Oc2ncc(C#C[C@@H](C)O)cc2C1=O | -1 | -3 | 0 | 27 | -1
